Growth data for 38 compounds are collected here from PubChem BioAssay (NCI).

About 83,000 compounds went through this panel and 20% of them were active in at least one assay; those are over-represented in the sample as a whole.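 96-well plates, one dose, 48 hours. Percent growth reported; active if below 10.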 Unmarked numbers belong to inactive results. Calls of active or inactive are those of the source.

For one test, the system named is SK-MEL-2 melanoma. Briefly: NCI-60 one-dose screen, 48 h (100 = growth as untreated, 0 = no growth, -100 = all killed). Conditions: 10 µM unless noted.
In the case of `O=C(O)CSCC(=O)Nc1cc(C(F)(F)F)ccc1Cl`, the growth was 111%.

Turning to `N=C(N)c1nn(C2OC(CO)C(O)C2O)c2nc[nH]c(=O)c12` (stereo unspecified), the growth is -23% (active).

As to `CC(C)C(=O)OCCOc1ccc(C(C)(C)C)cc1`, the growth was 92.3%.

Turning to `OCCNc1ccccc1`, the growth was 103%.

With `C/C(=N\Nc1ccc([N+](=O)[O-])cc1[N+](=O)[O-])c1ccc(Br)cc1`, the growth is 97.4%.

For `O=C(Oc1ccccc1Cl)c1ccc(Cl)cc1Cl`, the growth is 109%.

For `C=C(C)COc1ccc(C(C)(C)C)cc1`, the growth was 101%.

As for `CCC(C)c1c(N)n(S(=O)(=O)c2ccc(C)cc2)oc1=O` (stereo unspecified), the growth is 107%.

On to `Nc1ccn(C2CC(N)C(CO)O2)c(=O)n1` (stereo unspecified), for which the growth was 122%.

With `CN(CCCN(C)CCC1CCCCC1)CCC1CCCCC1`, the growth is 74.8%.

`O=S(Cc1ccccc1)/C(=C/NC(=S)Nc1cc(Cl)ccc1Cl)c1ccccc1` (stereo unspecified): the growth is 101%.

Regarding `Cc1c(Cl)cccc1N=C=S`, the growth was 99.5%.

With `CCCC1OC(c2ccco2)OCC1CC` (stereo unspecified), the growth is 97.7%.

`CN1CCCN(C(c2ccccc2)c2ccc(Br)cc2)CC1` (stereo unspecified): the growth was 113%.

In the case of `OCCOc1ccc(-c2cc(-c3ccccn3)nc(-c3ccccn3)c2)cc1`, the growth is 37.6%.

In the case of `O=C(Nc1cccc(Cl)c1)c1ccc(Cl)cc1Cl`, the growth was 95.6%.

As to `CC(=O)Oc1c(Cl)cccc1-c1ccccc1`, the growth is 98.9%.

Turning to `C/C=C/C1OCC(CC)C(CCC)O1` (stereo unspecified), the growth is 102%.

Regarding `COc1cccc(C(=O)O)c1OC`, the growth was 99.3%.

As for `CC(C)C1CCC(C)C(O)C1` (stereo unspecified), the growth is 94.2%.

`COc1cc(CC#N)c([N+](=O)[O-])cc1OC`: the growth was 109%.

For `CCCNS(=O)(=O)c1ccc(Cl)cc1`, the growth is 106%.

In the case of `CCOC(=O)/C(C)=C\c1ccc(OC)c(OC)c1`, the growth is 112%.

With `O=C(NCc1ccccc1)c1cccc([N+](=O)[O-])c1`, the growth was 104%.

Take `OCCc1ccc(Cl)cc1`: the growth is 99.3%.

Take `C/C(=N\O)c1ccccn1`: the growth is 94.9%.

On to `CC1(C)OC(=O)CC1=O`, for which the growth is 90.9%.

As to `O=C1C=Cc2ccccc2/C1=C/c1[nH]c(=O)[nH]c1O`, the growth was 22.9%.

Regarding `Nc1ncnc2c1ncn2C1OC(CO)C2OC21` (stereo unspecified), the growth was 95.2%.

Regarding `C=CCS(C)(=O)=O`, the growth is 100%.

`Cc1ccc(C2CCCCC2)cc1Br`: the growth was 99%.

In the case of `Cc1ccc2[nH]c3ccccc3c2c1`, the growth was 109%.

As for `Cc1ccc(/C=N/NC(N)=S)s1`, the growth was 102%.

`O=S(=O)(O)c1cccnc1`: the growth is 136%.

As to `O=C(O)c1ccccc1Cc1ccc2c(c1)CCCC2`, the growth was 113%.

As to `Nc1cc(F)ccc1[N+](=O)[O-]`, the growth is 114%.

Regarding `CCOc1ccc(C(=O)O)cc1`, the growth was 109%.

`CCCCOC(=O)c1ccccc1O`: the growth is 161%.

For the next test, the system named is EKVX NSCLC. The description is as above. To be noted: 10 µM unless noted.
Regarding `O=C(O)CSCC(=O)Nc1cc(C(F)(F)F)ccc1Cl`, the growth was 105%.

Take `N=C(N)c1nn(C2OC(CO)C(O)C2O)c2nc[nH]c(=O)c12` (stereo unspecified): the growth is -0.273% (active).

As for `CC(C)C(=O)OCCOc1ccc(C(C)(C)C)cc1`, the growth was 103%.

`OCCNc1ccccc1`: the growth is 111%.

In the case of `C/C(=N\Nc1ccc([N+](=O)[O-])cc1[N+](=O)[O-])c1ccc(Br)cc1`, the growth is 96.4%.

As for `O=C(Oc1ccccc1Cl)c1ccc(Cl)cc1Cl`, the growth is 94.4%.

Take `C=C(C)COc1ccc(C(C)(C)C)cc1`: the growth is 98.9%.

For the compound `CCC(C)c1c(N)n(S(=O)(=O)c2ccc(C)cc2)oc1=O` (stereo unspecified), the growth was 121%.

For the compound `Nc1ccn(C2CC(N)C(CO)O2)c(=O)n1` (stereo unspecified), the growth is 100%.

Take `CN(CCCN(C)CCC1CCCCC1)CCC1CCCCC1`: the growth was 61.4%.

For the compound `O=S(Cc1ccccc1)/C(=C/NC(=S)Nc1cc(Cl)ccc1Cl)c1ccccc1` (stereo unspecified), the growth is 99.3%.

Take `Cc1c(Cl)cccc1N=C=S`: the growth is 89.1%.

In the case of `CCCC1OC(c2ccco2)OCC1CC` (stereo unspecified), the growth was 96.4%.

In the case of `CN1CCCN(C(c2ccccc2)c2ccc(Br)cc2)CC1` (stereo unspecified), the growth was 66.9%.

Regarding `OCCOc1ccc(-c2cc(-c3ccccn3)nc(-c3ccccn3)c2)cc1`, the growth is 18.5%.

As for `O=C(Nc1cccc(Cl)c1)c1ccc(Cl)cc1Cl`, the growth was 84.3%.

For the compound `CC(=O)Oc1c(Cl)cccc1-c1ccccc1`, the growth is 103%.

Consider `C/C=C/C1OCC(CC)C(CCC)O1` (stereo unspecified), for which the growth is 105%.

In the case of `COc1cccc(C(=O)O)c1OC`, the growth is 91.9%.

Consider `CC(C)C1CCC(C)C(O)C1` (stereo unspecified), for which the growth was 102%.

Turning to `COc1cc(CC#N)c([N+](=O)[O-])cc1OC`, the growth was 111%.

For `CCCNS(=O)(=O)c1ccc(Cl)cc1`, the growth is 91.6%.

For the compound `CCOC(=O)/C(C)=C\c1ccc(OC)c(OC)c1`, the growth is 102%.

`O=C(NCc1ccccc1)c1cccc([N+](=O)[O-])c1`: the growth is 102%.

On to `OCCc1ccc(Cl)cc1`, for which the growth is 97.9%.

Turning to `C/C(=N\O)c1ccccn1`, the growth was 107%.

Regarding `CC1(C)OC(=O)CC1=O`, the growth was 96.8%.

In the case of `O=C1C=Cc2ccccc2/C1=C/c1[nH]c(=O)[nH]c1O`, the growth was 69.6%.

Regarding `Nc1ncnc2c1ncn2C1OC(CO)C2OC21` (stereo unspecified), the growth was 105%.

For `C=CCS(C)(=O)=O`, the growth was 91.3%.

As for `Cc1ccc(C2CCCCC2)cc1Br`, the growth was 98.9%.

Consider `Cc1ccc2[nH]c3ccccc3c2c1`, for which the growth was 108%.

Regarding `Cc1ccc(/C=N/NC(N)=S)s1`, the growth is 96%.

On to `O=S(=O)(O)c1cccnc1`, for which the growth is 93.7%.

For the compound `O=C(O)c1ccccc1Cc1ccc2c(c1)CCCC2`, the growth was 119%.

On to `Nc1cc(F)ccc1[N+](=O)[O-]`, for which the growth was 100%.

Regarding `CCOc1ccc(C(=O)O)cc1`, the growth is 99.6%.

As for `CCCCOC(=O)c1ccccc1O`, the growth is 106%.
